Test results from PubChem BioAssay (NCATS).
Records with an inconclusive call do not appear. Where a call stands in place of a potency, no number is given. Active and inactive are the calls of the source. The call rests on the fitted dose curve; in most records, active means well fitted inhibition curve with a large enough effect; inconclusive means small, poorly fitted or top-dose-only effect; inactive means flat fitted curve, though single readings scatter.

System: CP203
Test: qHTS profiling for inhibitors of Plasmodium falciparum proliferation (AID 504749); further: nearly all actives have a fitted effect of over 60% in size
Conditions: P. falciparum in erythrocytes, SYBR Green DNA, 72 h; series mostly up to 28.7 µM
From the text: NIH National Institute of Allergy and Infectious Diseases [NIAID] NIH Chemical Genomics Center [NCGC] MLPCN Grant: None Assay Provider: Xinzhuan Su, NIAID NCGC Assay Overview: Plasmodium falciparum is a virulent malarial parasite that kills 1-2 million people worldwide each year. Transmitted by mosquitoes, the sporozoite form of the parasite enters the blood stream to infect hepatocytes, where they become merozoites that infect red blood cells (erythrocytes). Within erythrocytes, merozoites begin a […] cycle of growth and division, after which the parasite is released to infect new red blood cells. Gametocytes, which form within erythrocytes as well, circulate in the bloodstream and are ingested by the mosquito, thereby completing the life cycle. To profile malarial isolates for differential chemical responses and to identify inhibitors of malarial growth, an assay that measures P. falciparum growth and replication within erythrocytes was employed. This assay uses a DNA binding fluorescent dye (SYBR Green) to detect parasite DNA following cell lysis. Because mature erythrocytes lack DNA, only Plasmodium-derived DNA is detected.
NCGC Assay Protocol Summary: The SYBR Green viability assay was adapted from a method described previously (Plouffe et al., 2008). For screening 3 ul culture medium was dispensed into 1536 well black clear bottom plates (Aurora Biotechnologies) using a Multidrop Combi (Thermo Fisher Scientific Inc.), 23 nL compounds in DMSO were added by a pin tool (Kalypsys), and 5 ul of erythrocytes infected with P. falciparum (0.3% parasitemia, 2.5% hematocrit final concentration) were added. The plates were incubated at 37 C in a humidified incubator in 5% CO2 for 72 h, and 2 ul lysis buffer (20 mM Tris HCl, 10 mM EDTA, 0.16% saponin, 1.6% triton X, 10X SYBR Green I supplied as 10,000X […] by Invitrogen) was added to each well. The plates were mixed for 25 sec with gentle shaking and incubated overnight at room temperature in the dark. The following morning, fluorescence intensity at 485(14) nm excitation and 535(25) nm emission wavelengths was measured on an EnVision (Perkin Elmer) plate reader. Plate reads were normalized relative to the control inhibitor (0.29 uM artemisinin) and vehicle (DMSO) wells present on each plate and then corrected by an algorithm using vehicle-only control plates at the beginning and end of the compound plate stack.
Potency means the concentration at half of the fitted maximal effect.

Row | SMILES | Potency
1 | N#Cc1c(N(CC(=O)O)CC(=O)O)sc(C(=O)O)c1CC(=O)O | inactive
2 | O=C1C(CCC(O)c2ccc(F)cc2)C(c2ccc(O)cc2)N1c1ccc(F)cc1 (centres undefined) | inactive
3 | NS(=O)(=O)c1cc(Cl)c(Cl)c(S(N)(=O)=O)c1 | inactive
4 | CN1CC(=O)N2C(Cc3c([nH]c4ccccc34)[C@H]2c2ccc3c(c2)OCO3)C1=O (some centres undefined) | inactive
5 | COc1c(C)c2c(c(O)c1CC=C(C)CCC(=O)OCCN1CCOCC1)C(=O)OC2 | 6.01 µM (active)
6 | N#CC(c1ccc(Cl)cc1)c1c(Cl)cc(-n2ncc(=O)[nH]c2=O)cc1Cl (centres undefined) | inactive
7 | Clc1ccc(COC(Cn2ccnc2)c2ccc(Cl)cc2Cl)c(Cl)c1 (centres undefined) | 5.1 µM (active)
8 | COc1cc2c(cc1OC)CC(=O)N(CCCN(C)C[C@H]1Cc3cc(OC)c(OC)cc31)CC2 | inactive
9 | Cc1cc2nc3c(=O)[nH]c(=O)nc-3n(CC(O)C(O)C(O)CO)c2cc1C (centres undefined) | inactive
10 | COc1ccnc(CS(=O)c2nc3ccc(OC(F)F)cc3[nH]2)c1OC (centres undefined) | inactive
11 | CS(=O)(=O)c1ccc(C2=C(c3ccccc3)C(=O)OC2)cc1 | inactive
12 | C=C1c2cccc(O)c2C(O)=C2C(=O)[C@@]3(O)C(O)=C(C(N)=O)C(=O)[C@@H](N(C)C)[C@@H]3[C@@H](O)[C@H]12 | inactive
13 | O=C(O)c1nc(=O)[nH]c(=O)[nH]1 | inactive
14 | CC(C)CN(C[C@@H](O)[C@H](Cc1ccccc1)NC(=O)O[C@H]1CO[C@H]2OCC[C@H]21)S(=O)(=O)c1ccc(N)cc1 | inactive
